The values that follow come from PubChem BioAssay.

“And” between values parts separate entries of the source, which are not always exact repeats. Identical values can stand only once. The source made the active and inactive calls.

Sequence of Homeobox protein Hox-A13 (Mus musculus) (Q62424 whole entry, looked up): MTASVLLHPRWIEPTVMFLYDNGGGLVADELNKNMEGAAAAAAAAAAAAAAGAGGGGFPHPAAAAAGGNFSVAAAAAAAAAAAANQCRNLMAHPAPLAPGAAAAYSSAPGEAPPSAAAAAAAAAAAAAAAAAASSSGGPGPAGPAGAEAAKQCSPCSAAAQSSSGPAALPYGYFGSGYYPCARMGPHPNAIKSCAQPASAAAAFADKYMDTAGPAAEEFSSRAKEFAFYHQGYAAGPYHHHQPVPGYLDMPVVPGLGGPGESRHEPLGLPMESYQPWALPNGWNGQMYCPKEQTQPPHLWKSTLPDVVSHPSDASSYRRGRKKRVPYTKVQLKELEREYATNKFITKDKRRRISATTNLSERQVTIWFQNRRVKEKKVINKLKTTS

This assay has as its target Homeobox protein Hox-A13 (Mus musculus) (UniProt Q62424). The assay can be described thus: disruptors of Hoxa13 oligonucleotide interaction – biochemical, fluorescence polarization, labeled oligonucleotide, primary screen (AID 1185). The following applies: Hoxa13:DNA binding, 15 min, higher = more signal, called active from +8 up or from −8 down. In general terms: Fluorescence polarisation rises when a labelled molecule tumbles more slowly, as on binding a larger partner.
As for `COC(=O)C1=C(C)N(Cc2ccccc2)C2=C(C(=O)c3ccccc3)[C@H](c3ccccc3)[C@@](O)(C(=O)OC)C(=O)N2[C@@H]1c1ccccc1`, the z-score is -1.74 (inactive) and -0.745 (inactive). Take `CCOC(=O)CCN1C(=O)[C@H]2[C@H]3[C@H](O)[C@H](O)CC(=NNC(=O)OCC)[C@@H]3CC[C@H]2C1=O`: the z-score was 0.0438 (inactive). Regarding `C#CCN1C(/C=C/c2ccccc2)C(=O)OC[C@H]1c1ccccc1` (some centres undefined), the z-score was 0.468 (inactive) and -2.46 (inactive). `Cc1cc2c(nc1C)CCCN2CC(C)ON=C[C@@H](C)[C@H](OCc1ccccc1)C(C)C` (some centres undefined): the z-score is -0.838 (inactive). Under `CO[C@H]1COC(=O)CC=C[C@H](C)[C@H](OC)COC(=O)[C@@H](C)COC(=O)CC=C[C@@H]1C` stands 0.397 (inactive) and 0.774 (inactive); under `COC(=O)C1=C(C)N(Cc2ccccc2)[C@]23O[C@](C(=O)OC)(C(=O)N2[C@@H]1c1ccccc1)[C@H]1CCCC(=O)[C@H]13`, -4.3 (inactive) and 0.514 (inactive). Under `Cc1ccc(S(=O)(=O)N[C@H]2COC(=O)[C@@H](C)COC(=O)[C@H](C)NC(=O)CC=C[C@H]2C)cc1` stands -0.0362 (inactive); under `C=CCN(C(=O)C1N(c2c(Cl)cccc2CO)C(=O)C2C(C(=O)O)C3C=CC21O3)C(C)(C)C` (centres undefined), -1.56 (inactive) and 0.87 (inactive). Turning to `C=CCN(CCCC)C(=O)C(c1cccs1)N(CCOCCO)C(=O)/C=C\C(=O)O` (centres undefined), the z-score is 0.578 (inactive) and 0.724 (inactive).
